Among the data in PubChem BioAssay (Tox21) are Potency values, retold here.

A short description of experiment [1]: qHTS assay to identify aromatase inhibitors - cell viability counter screen (AID 743084).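 Further: cells stimulated with testosterone during compound exposure; nearly all actives have a fitted effect of over 55% in size.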 Further: potency means the concentration at half of the fitted maximal effect. In general terms: In qHTS, concentration-response curves come from the screen itself.
Experiment [2] concerns the target Aryl hydrocarbon receptor (Homo sapiens) (UniProt P35869). Kind of experiment: qHTS assay to identify small molecule that activate the aryl hydrocarbon receptor (AhR) signaling pathway (AID 743085). Further: nearly all actives have a fitted effect of over 15% in size. Further: potency means the concentration at half of the fitted maximal effect.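 On activation: HG2L7.5c1 human HepG2 liver cells with stably integrated DRE-driven firefly reporter; series mostly up to about 70 µM.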 Put shortly:
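Steps: seed HepG2-AhR-luc cells; allow 5 h at 37C; pin-transfer test compound or vehicle; incubate 24 h at 37C; add viability dye (30 min, 37C) and read fluorescence; add luciferase substrate (30 min, RT) and read luminescence.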

In experiment [3] the target is Peroxisome proliferator-activated receptor gamma (Homo sapiens) (UniProt P37231). Nature of the experiment: qHTS assay to identify small molecule agonists of the peroxisome proliferator-activated receptor gamma (PPARg) signaling pathway (AID 743094; active means well fitted activation curve with a large enough effect in the signal ratio in the repeat runs, not every such curve was filed as active; the % refers to the signal ratio). Summed up: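 Agonist activity was taken from a beta-lactamase reporter (FRET substrate, 1 h at room temperature) in HEK293H cells carrying a PPARg UAS-bla construct. Compounds in DMSO were incubated 17 h at 37C after a 5 h cell pre-incubation.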
Peroxisome proliferator-activated receptor gamma (Homo sapiens), sequence (P37231 whole entry, looked up): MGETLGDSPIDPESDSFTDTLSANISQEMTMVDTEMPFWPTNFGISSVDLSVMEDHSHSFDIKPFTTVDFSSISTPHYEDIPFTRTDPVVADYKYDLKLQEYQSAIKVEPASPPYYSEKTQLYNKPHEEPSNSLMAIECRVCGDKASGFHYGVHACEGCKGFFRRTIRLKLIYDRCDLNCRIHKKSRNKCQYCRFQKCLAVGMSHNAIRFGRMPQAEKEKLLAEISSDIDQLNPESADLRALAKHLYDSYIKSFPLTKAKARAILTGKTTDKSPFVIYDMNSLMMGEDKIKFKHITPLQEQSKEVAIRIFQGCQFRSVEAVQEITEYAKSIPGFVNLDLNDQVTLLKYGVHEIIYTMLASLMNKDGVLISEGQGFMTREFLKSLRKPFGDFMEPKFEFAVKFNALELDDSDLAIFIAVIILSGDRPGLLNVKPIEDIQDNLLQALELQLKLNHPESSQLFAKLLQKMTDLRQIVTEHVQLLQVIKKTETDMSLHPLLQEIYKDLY

Experiment [4] can be described thus: qHTS assay for small molecule agonists of the antioxidant response element (ARE) signaling pathway - cell viability counter screen (AID 743203; calls by dose curve; further: nearly all actives have a fitted effect of over 55% in size; further: potency means the concentration at half of the fitted maximal effect). Summed up: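 Viability counter screen: CellTiter-Glo luminescence, read after 30 min at room temperature, in ARE-bla HepG2 wells. Compound exposure lasted 16 h at 37C/5% CO2, following a 5 h pre-incubation of the cells after plating.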

The nature of experiment [5]: qHTS assay to identify small molecule agonists of the peroxisome proliferator-activated receptor delta (PPARd) signaling pathway - cell viability counter screen (AID 743211). Further: nearly all actives have a fitted effect of over 55% in size. Further: potency means the concentration at half of the fitted maximal effect. Put shortly:
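Viability of GeneBLAzer PPARd UAS-bla HEK293H cells was assessed after 17 h compound incubation at 37C, using CellTiter-Glo reagent added after the reporter read and luminescence recorded 30 min later.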

The nature of experiment [6]: qHTS assay to identify small molecule antagonists of the peroxisome proliferator-activated receptor delta (PPARd) signaling pathway - cell viability counter screen (AID 743213). Further: nearly all actives have a fitted effect of over 50% in size. Further: potency means the concentration at half of the fitted maximal effect. Put shortly:
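Cytotoxicity counter screen: CellTiter-Glo luminescence read 30 min after addition, in the same wells as the reporter assay. There, PPARd UAS-bla HEK293H cells (3000/well) were treated 17 h at 37 C with compound and 300 nM L165041.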

The nature of experiment [7]: qHTS assay to identify small molecule agonists of the farnesoid-X-receptor (FXR) signaling pathway - cell viability counter screen (AID 743218). Further: nearly all actives have a fitted effect of over 45% in size. Further: potency means the concentration at half of the fitted maximal effect. Summed up:
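Viability counter screen in the same wells: CellTiter-Glo luminescence, 30 min room-temperature incubation, measured after the beta-lactamase read. Cells were GeneBLAzer FXR-UAS-bla HEK 293T, compound-treated 16 h at 37C.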

The nature of experiment [8]: qHTS assay to identify small molecule antagonists of the farnesoid-X-receptor (FXR) signaling pathway - cell viability counter screen (AID 743221; active means well fitted cell-killing curve with a large enough effect in the repeat runs, not every such curve was filed as active; further: nearly all actives have a fitted effect of over 50% in size; further: potency means the concentration at half of the fitted maximal effect). Put shortly:
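Quantitative HTS of the Tox21 10K library run in parallel with the beta-lactamase reporter read. HEK 293T cells carrying a UAS-driven bla reporter got compound and 50 uM CDCA (final) for 16 h; ATP-based luminescence followed.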

The target of experiment [9] is Vitamin D3 receptor (Homo sapiens) (UniProt P11473). Kind of experiment: qHTS assay to identify small molecule agonists of the vitamin D receptor (VDR) signaling pathway (AID 743222; calls by dose curve). Summed up: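 Agonist mode, beta-lactamase reporter: fluorescence from LiveBLAzer B/G FRET substrate (2 h, room temperature) read after 16 h compound treatment at 37 C of VDR-bla cells, which were pre-incubated 4 h after seeding.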
Vitamin D3 receptor (Homo sapiens), sequence (P11473 whole entry, looked up): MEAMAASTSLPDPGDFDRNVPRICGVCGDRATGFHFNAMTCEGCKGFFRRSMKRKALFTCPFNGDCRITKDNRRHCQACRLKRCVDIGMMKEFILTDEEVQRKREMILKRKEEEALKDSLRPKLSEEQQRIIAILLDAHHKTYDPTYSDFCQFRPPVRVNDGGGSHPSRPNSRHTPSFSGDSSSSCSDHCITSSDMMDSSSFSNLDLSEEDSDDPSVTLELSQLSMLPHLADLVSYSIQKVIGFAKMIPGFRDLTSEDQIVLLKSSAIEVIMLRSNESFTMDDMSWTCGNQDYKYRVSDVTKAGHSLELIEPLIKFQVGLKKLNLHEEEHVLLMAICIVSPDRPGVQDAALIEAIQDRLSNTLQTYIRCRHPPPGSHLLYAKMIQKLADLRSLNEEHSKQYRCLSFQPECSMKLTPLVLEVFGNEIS

For experiment [10] the target is unchanged. Nature of the experiment: qHTS assay to identify small molecule antagonists of the vitamin D receptor (VDR) signaling pathway (AID 743223; active means well fitted inhibition curve with a large enough effect in the signal ratio in the repeat runs, not every such curve was filed as active; the % refers to the signal ratio). Put shortly:
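Fluorescence from LiveBLAzer B/G FRET substrate, read after 2 h at room temperature, reflects beta-lactamase reporter activity in VDR-bla cells treated 16 h at 37C with compounds and agonist 1alpha,25-dihydroxyvitamin D3 (3 nM final).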

A short description of experiment [11]: qHTS assay to identify small molecule antagonists of the peroxisome proliferator-activated receptor gamma (PPARg) signaling pathway - cell viability counter screen (AID 743194). Further: nearly all actives have a fitted effect of over 55% in size. Further: potency means the concentration at half of the fitted maximal effect. The settings on record: Potency: co-treated with 50 nM rosiglitazone unless noted. Summed up:
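Viability was measured as CellTiter-Glo luminescence in GeneBLAzer PPARg UAS-bla HEK293H cells. These cells had been exposed 17 h at 37 C to compounds together with rosiglitazone at 50 nM final, with the beta-lactamase readout taken in the same wells.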

The nature of experiment [12]: qHTS assay for small molecule activators of the heat shock response signaling pathway - cell viability counter screen (AID 743209). Further: nearly all actives have a fitted effect of over 50% in size. Further: potency means the concentration at half of the fitted maximal effect. Summed up: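 Cytotoxicity counter screen run in the same wells as the heat-shock bla reporter assay: HeLa HSE-bla cells, 5 h compound exposure at 37 C, viability read by CellTiter-Glo luminescence.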
Experiment [13] concerns the target Peroxisome proliferator-activated receptor delta (Homo sapiens) (UniProt Q03181). Kind of experiment: qHTS assay to identify small molecule antagonists of the peroxisome proliferator-activated receptor delta (PPARd) signaling pathway (AID 743215; active means well fitted inhibition curve with a large enough effect in the signal ratio in the repeat runs, not every such curve was filed as active; the % refers to the signal ratio;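 further: cells stimulated with agonist L165041 at 300 nM final during compound exposure; series mostly up to about 62 µM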). Put shortly: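 Agonist L165041 (300 nM final) added with compound to PPARd-bla HEK293H UAS-bla reporter cells; 17 h incubation at 37 C. Read-out: LiveBLAzer FRET substrate, 2 h at room temperature, fluorescence intensity.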

Experiment [14] can be described thus: qHTS assay to identify small molecule that activate the aryl hydrocarbon receptor (AhR) signaling pathway - cell viability counter screen (AID 743086). Further: nearly all actives have a fitted effect of over 45% in size. Further: potency means the concentration at half of the fitted maximal effect. Put shortly: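 Cytotoxicity counter screen: CellTiter-Fluor signal (30 min, 37 C) in 4000 HepG2 cells/well carrying the DRE-luciferase reporter, following 24 h compound exposure at 37 C.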
In experiment [15] the target is Peroxisome proliferator-activated receptor gamma (Homo sapiens) (UniProt P37231). Kind of experiment: qHTS assay to identify small molecule antagonists of the peroxisome proliferator-activated receptor gamma (PPARg) signaling pathway (AID 743191; calls by dose curve; further: nearly all actives have a fitted effect of over 30% in size; further: potency means the concentration at half of the fitted maximal effect). Summed up:
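Beta-lactamase reporter under UAS control in HEK293H PPARg-bla cells; compound treatment 17 h at 37C. Read-out: fluorescence intensity after 1 h room-temperature incubation with LiveBLAzer B/G FRET substrate.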

Experiment [16] in a line: qHTS assay for small molecule activators of the heat shock response signaling pathway (AID 743210; active means well fitted activation curve with a large enough effect in the signal ratio in the repeat runs, with a control signal flat, not every such curve was filed as active; the % refers to the signal ratio; further: series mostly up to about 63 µM). Summed up: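 Compound exposure lasted 5 h at 37 C in HeLa cells carrying a heat-shock-element-driven beta-lactamase reporter. Read-out: fluorescence intensity after 2.5 h room-temperature loading with LiveBLAzer B/G FRET substrate.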
In experiment [17] the target is Bile acid receptor (Homo sapiens) (UniProt Q96RI1). Nature of the experiment: qHTS assay to identify small molecule antagonists of the farnesoid-X-receptor (FXR) signaling pathway (AID 743217; active means well fitted inhibition curve with a large enough effect in the signal ratio in the repeat runs, not every such curve was filed as active; the % refers to the signal ratio). Put shortly:
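Antagonist mode: chenodeoxycholic acid at 50 uM final stimulates a UAS-driven beta-lactamase reporter in HEK 293T FXR-bla cells during 16 h, 37C compound exposure. Read-out is FRET substrate fluorescence after 2 h at room temperature.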

Experiment [18] concerns the target Peroxisome proliferator-activated receptor delta (Homo sapiens) (UniProt Q03181). Nature of the experiment: qHTS assay to identify small molecule agonists of the peroxisome proliferator-activated receptor delta (PPARd) signaling pathway (AID 743212; calls by dose curve;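 further: HEK293H cells with PPARd UAS beta-lactamase reporter GeneBLAzer system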). Summed up:
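Beta-lactamase reporter readout: a ratiometric FRET signal from the LiveBLAzer substrate after 2 h at room temperature. Compound exposure at 37 °C in PPARδ-bla HEK293H cells driven by an upstream activator sequence.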

The nature of experiment [19]: qHTS assay for small molecule agonists of the antioxidant response element (ARE) signaling pathway (AID 743202; active means well fitted activation curve with a large enough effect in the signal ratio in the repeat runs, not every such curve was filed as active; the % refers to the signal ratio). Summed up: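 After 16 hours of compound treatment at 37 C, HepG2 cells with a stably integrated ARE-driven beta-lactamase reporter were loaded 2 hours at room temperature with LiveBLAzer B/G FRET substrate and fluorescence intensity measured.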

Values joined by “and” are separate entries in the source; they are usually repeats but may differ in a detail not shown here. Equal values may be shown once. Inconclusive results are not listed. Active and inactive are the calls of the source. Unless noted, the call rests on the fitted dose curve; in most records, active means well fitted curve in the direction sought with a large enough effect in the repeat runs; inconclusive means weak or mixed curves; inactive means no such curve, though single readings can be large; an effect the other way counts as inactive or inconclusive.

Aryl hydrocarbon receptor (Homo sapiens), sequence (P35869 whole entry, looked up): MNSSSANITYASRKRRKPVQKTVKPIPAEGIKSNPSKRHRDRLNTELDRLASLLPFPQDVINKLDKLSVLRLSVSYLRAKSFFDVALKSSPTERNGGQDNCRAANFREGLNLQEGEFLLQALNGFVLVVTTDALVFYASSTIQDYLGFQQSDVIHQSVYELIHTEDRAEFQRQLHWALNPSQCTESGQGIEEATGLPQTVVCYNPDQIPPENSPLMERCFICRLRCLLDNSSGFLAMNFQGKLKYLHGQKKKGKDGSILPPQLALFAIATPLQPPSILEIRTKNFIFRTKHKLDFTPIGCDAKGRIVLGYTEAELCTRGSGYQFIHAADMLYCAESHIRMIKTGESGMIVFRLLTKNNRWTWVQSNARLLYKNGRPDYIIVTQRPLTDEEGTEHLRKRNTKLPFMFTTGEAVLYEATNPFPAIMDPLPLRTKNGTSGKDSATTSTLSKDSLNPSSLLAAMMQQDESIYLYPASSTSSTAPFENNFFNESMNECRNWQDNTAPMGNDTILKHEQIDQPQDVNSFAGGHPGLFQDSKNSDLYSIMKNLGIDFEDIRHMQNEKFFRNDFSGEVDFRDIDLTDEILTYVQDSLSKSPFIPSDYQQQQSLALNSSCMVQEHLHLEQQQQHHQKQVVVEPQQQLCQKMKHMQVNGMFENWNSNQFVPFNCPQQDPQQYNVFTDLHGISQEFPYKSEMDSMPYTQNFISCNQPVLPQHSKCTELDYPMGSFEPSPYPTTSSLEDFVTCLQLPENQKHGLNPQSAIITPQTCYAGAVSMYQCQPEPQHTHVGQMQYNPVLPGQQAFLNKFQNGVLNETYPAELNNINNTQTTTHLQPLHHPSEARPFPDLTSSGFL
Peroxisome proliferator-activated receptor delta (Homo sapiens), sequence (Q03181 whole entry, looked up): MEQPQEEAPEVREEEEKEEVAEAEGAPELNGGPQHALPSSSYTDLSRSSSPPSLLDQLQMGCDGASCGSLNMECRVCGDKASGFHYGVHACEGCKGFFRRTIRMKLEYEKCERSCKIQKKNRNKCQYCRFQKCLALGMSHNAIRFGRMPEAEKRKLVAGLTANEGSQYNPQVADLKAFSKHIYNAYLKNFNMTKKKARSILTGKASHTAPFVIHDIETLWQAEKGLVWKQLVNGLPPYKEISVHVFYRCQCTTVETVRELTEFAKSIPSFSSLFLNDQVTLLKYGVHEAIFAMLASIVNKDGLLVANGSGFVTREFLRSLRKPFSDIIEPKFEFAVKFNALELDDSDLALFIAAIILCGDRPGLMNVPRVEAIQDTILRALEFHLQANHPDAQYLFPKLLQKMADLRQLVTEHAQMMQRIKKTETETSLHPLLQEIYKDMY
Bile acid receptor (Homo sapiens), sequence (Q96RI1 whole entry, looked up): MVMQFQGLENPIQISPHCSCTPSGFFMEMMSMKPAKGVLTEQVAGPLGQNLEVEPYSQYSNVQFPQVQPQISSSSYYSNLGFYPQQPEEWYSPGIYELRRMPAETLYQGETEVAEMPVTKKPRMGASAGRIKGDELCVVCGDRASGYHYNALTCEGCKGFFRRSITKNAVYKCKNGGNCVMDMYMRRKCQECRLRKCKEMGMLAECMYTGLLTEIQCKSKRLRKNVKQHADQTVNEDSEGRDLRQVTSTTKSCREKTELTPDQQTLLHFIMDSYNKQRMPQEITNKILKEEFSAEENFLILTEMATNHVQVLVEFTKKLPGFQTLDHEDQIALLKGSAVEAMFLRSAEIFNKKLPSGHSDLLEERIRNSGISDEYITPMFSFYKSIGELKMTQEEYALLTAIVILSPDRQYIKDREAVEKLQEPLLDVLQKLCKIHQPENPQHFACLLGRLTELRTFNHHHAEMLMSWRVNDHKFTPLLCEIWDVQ

With `COC(=O)/C=C(\C)OP(=O)(OC)OC`, the Potency entry in [1], in [2], in experiment [3], in [4], in [5] and in [6] was “inactive” throughout. The Potency entry in experiment [7], in [8], in experiment [9] and in experiment [10] was “inactive” throughout.
Regarding `O=C(N[C@H]1N=C(c2ccccc2F)c2cccc3c2N(CC3)C1=O)c1cc2ccccc2[nH]1`, the Potency entry in experiment [1], in [3], in [11], in [4], in experiment [12] and in experiment [5] was “inactive” throughout. Further, the Potency entry in experiment [13], in experiment [7], in experiment [9] and in experiment [10] was “inactive” in each case. Further, the Potency in experiment [2] is 5310 nM (active).
For `CC(=O)[O][Sn]([c]1ccccc1)([c]1ccccc1)[c]1ccccc1`, the Potency in experiment [1] is 344 nM (active); in experiment [14], 770 nM (active); in experiment [11] it was 138 nM (active); in experiment [4], 0.0344 µM (active); in [12] it was 15.5 µM (active); in [5] it was 97.7 nM (active). For the same compound, the Potency was 275 nM (active) in [6], 97.7 nM (active) in [7] and 138 nM (active) in [8]. In addition, the Potency entry in [2] was “inactive”.
Turning to `O.O.O.O.O.O.O.O=S(=O)([O-])[O-].[Co+2]`, the Potency entry in [1], in experiment [2], in experiment [14], in experiment [4], in experiment [12] and in experiment [6] was “inactive” each time. The Potency entry in experiment [8] was “inactive”.
With `S=C=Nc1ccccc1`, the Potency result in experiment [1], in experiment [2], in experiment [3], in experiment [15], in experiment [11] and in experiment [4] was “inactive” each time. The Potency result in experiment [12], in experiment [16], in experiment [5], in [6], in experiment [17] and in [7] was “inactive” in each case. The Potency result in experiment [8] and in experiment [9] was “inactive” throughout.
For `[Cl-].[Cl-].[Sn+2]`, the Potency entry in experiment [1], in [2], in experiment [14], in experiment [11], in [4] and in experiment [16] was “inactive” each time. In addition, the Potency entry in experiment [5], in experiment [6] and in experiment [7] was “inactive” each time.
In the case of `O=[N+]([O-])[O-].[Tl+]`, the Potency result in experiment [1], in experiment [2], in experiment [14], in [11], in [12] and in experiment [5] was “inactive” each time. The Potency result in experiment [7] and in experiment [8] was “inactive” throughout.
On to `[Cl][Hg][c]1ccccc1`, for which the Potency in experiment [1] is 1930 nM (active); in experiment [14] it was 5450 nM (active); in experiment [11], 776 nM (active); in experiment [4], 1.72 µM (active); in [12], 3.09 µM (active); in [5], 977 nM (active). In addition, the values for the Potency in experiment [6], in experiment [7] and in experiment [8] were 2190 nM (active), 1550 nM (active) and 1380 nM (active), respectively. Besides, the Potency entry in experiment [2] and in [9] was “inactive” each time.
Turning to `Cc1nn(-c2cc(NS(C)(=O)=O)c(Cl)cc2Cl)c(=O)n1C(F)F`, the Potency entry in [1], in experiment [2], in [3], in [11], in experiment [4] and in experiment [12] was “inactive” throughout. For the same compound, the Potency result in [16], in experiment [5], in [6], in experiment [7], in [8] and in experiment [10] was “inactive” in each case.
Regarding `CC(C)[C@@H](Nc1ccc(C(F)(F)F)cc1Cl)C(=O)OC(C#N)c1cccc(Oc2ccccc2)c1` (stereo partly specified), the Potency result in experiment [1], in experiment [2], in [14], in [11], in experiment [4] and in [12] was “inactive” in each case. Besides, the Potency result in [5], in [7] and in experiment [8] was “inactive” each time.
Turning to `CNC(=O)Oc1cc(C)cc(C(C)C)c1`, the Potency result in experiment [1], in experiment [2], in [3], in [11], in [4] and in experiment [16] was “inactive” in each case. For the same compound, the Potency result in experiment [5], in experiment [18], in experiment [6], in experiment [13], in experiment [7] and in experiment [8] was “inactive” throughout. Moreover, the Potency result in experiment [9] and in [10] was “inactive” in each case.
Turning to `N#CC(C#N)=NNc1cccc(Cl)c1`, the Potency in experiment [1] was 9690 nM (active); in experiment [14], 15400 nM (active); in [11], 490 nM (active); in experiment [4] it was 27.3 µM (active); in experiment [5] it was 8710 nM (active); in experiment [6], 8710 nM (active). For the same compound, the Potency in [7] was 5490 nM (active); in [8], 6920 nM (active). Further, in experiment [2], the Potency entry was “inactive”.
In the case of `OCC(Br)CBr` (stereo unspecified), the Potency entry in [1], in experiment [2], in [3], in experiment [15], in [11] and in experiment [19] was “inactive” in each case. In addition, the Potency result in experiment [4], in experiment [16], in [5], in [18], in experiment [6] and in experiment [13] was “inactive” throughout. Further, the Potency entry in [17], in experiment [7], in experiment [8], in experiment [9] and in experiment [10] was “inactive” in each case.
In the case of `CC(C)N(C(=O)CCl)c1ccccc1`, the Potency in [1] is 24300 nM (active); in [15], 3.89 µM (active) and 3.47 µM (active); in [11], 49 µM (active) and 27.5 µM (active); in experiment [4], 6.86 µM (active) and 3.86 µM (active); in [12] it was 12.3 µM (active) and 5.49 µM (active); in [5], 49 µM (active) and 43.6 µM (active). Besides, the Potency result in [2], in experiment [3], in experiment [8] and in [9] was “inactive” each time.
